Drawing on the supplement of paper PMC12339681, this text covers synaptosome phagocytic index for 37 molecules.

Counter-ions that a name gives are not always drawn.

For the assay, the system named is PBMC-derived induced microglia-like cells (piMGLC). The experiment in a line: synaptosome phagocytic index relative to DMSO control (fraction of DMSO); higher = more phagocytosis. The note with it: concentration: 10 uM (2 uM for compounds listed in Table S2); pretreatment time: 24 h; assay time: 3 h.
Regarding `CC(=O)Nc1cccc(-n2c(=O)n(C3CC3)c(=O)c3c(Nc4ccc(I)cc4F)n(C)c(=O)c(C)c32)c1` [Trametinib], the synaptosome phagocytic index was determined as 0.637.
Consider `CCc1cc(C(N)=S)ccn1` [Ethionamide], for which the synaptosome phagocytic index is 0.996.
Under `CC(=O)NCCCS(=O)(=O)O` [Acamprosate_(calcium)] stands 0.864; under `OCCOCCN1CCN(C2=Nc3ccccc3Sc3ccccc32)CC1` [Quetiapine], 0.906; under `CN1[C@@H]2CC[C@H]1C[C@@H](OC(c1ccccc1)c1ccccc1)C2` [Benztropine_(mesylate)], 0.833.
In the case of `CN(C)CC(c1ccc(O)cc1)C1(O)CCCCC1` (configuration not stated) [Desvenlafaxine_(succinate_hydrate)], the synaptosome phagocytic index was determined as 1.11.
On to `COc1cc2nc(N(C)CCCNC(=O)C3CCCO3)nc(N)c2cc1OC` (configuration not stated) [Alfuzosin], for which the synaptosome phagocytic index worked out at 0.938.
Under `CCCCN1C[C@H](O)[C@@H](O)[C@H](O)[C@H]1CO` [Miglustat_(hydrochloride)] stands 1.04; under `Cc1c(N)c(=O)n(-c2ccccc2)n1C` [Ampyrone], 0.708; under `NC[C@H]1CC[C@H](C(=O)O)CC1` [Tranexamic_acid], 0.927.
With `CC(=O)Nc1ccc(C(=O)Nc2cc(-c3cccs3)ccc2N)cc1`, the synaptosome phagocytic index stood at 0.416.
For `CNCCCC1c2ccccc2C=Cc2ccccc21` [Protriptyline_(hydrochloride)], the synaptosome phagocytic index amounted to 0.93.
The value for `CN(C)CCOC(C)(c1ccccc1)c1ccccn1` (configuration not stated) [Doxylamine_(succinate)] was 0.833; that for `COc1cc(/C=C/C(=O)NCCn2c(C)cc3ccccc32)cc(OC)c1OC` was 0.832.
The value for `CC(C)Cc1ccc(C(C)C(=O)O)cc1` (configuration not stated) [Ibuprofen] was 0.74; that for `NC12CC3CC(CC(C3)C1)C2` [Amantadine_(hydrochloride)] was 1.02; that for `O=C(O)CCCc1ccccc1` [Sodium_4-phenylbutyrate] was 0.996.
The value for `Cc1ccc(C(=O)c2cc(O)c(O)c([N+](=O)[O-])c2)cc1` [Tolcapone] was 0.526; that for `CN1CCC(=C2c3ccccc3C=Cc3ccccc32)CC1` [Cyproheptadine_(hydrochloride)] was 0.741; that for `Nc1nc(=O)n([C@@H]2CS[C@H](CO)O2)cc1F` [Emtricitabine] was 0.777.
For the molecule `Cn1c(OCC2CCC(C(F)(F)F)CC2)nn2c(C3CCOCC3)ncc2c1=O` (configuration not stated), the synaptosome phagocytic index is 0.831.
Under `CC[C@]1(O)C[C@H]2CN(CCc3c([nH]c4ccccc34)[C@@](C(=O)OC)(c3cc4c(cc3OC)N(C=O)[C@H]3[C@@](O)(C(=O)OC)[C@H](OC(C)=O)[C@]5(CC)C=CCN6CC[C@]43[C@@H]65)C2)C1` [Vincristine_(sulfate)] stands 1.04; under `CC(=O)N[C@@H](CS)C(=O)O` [Acetylcysteine], 0.86.
The value for `CC(C)c1c(C(=O)Nc2ccccc2)c(-c2ccccc2)c(-c2ccc(F)cc2)n1CC[C@@H](O)C[C@@H](O)CC(=O)O` [Atorvastatin_(hemicalcium_salt)] was 0.823; that for `COc1ccc(Cl)cc1C(=O)NCCc1ccc(S(=O)(=O)NC(=O)NC2CCCCC2)cc1` [Glibenclamide] was 0.608.
Under `Fc1ccc(-c2ccc3c(c2)[nH]c2ccncc23)cn1` stands 0.711; under `CCCCCCCCCC(=O)O` [Decanoic_acid], 1.32.
For the molecule `CCN(CC)C(=O)C1(c2ccccc2)CC1CN` (configuration not stated) [Milnacipran_(hydrochloride)], the synaptosome phagocytic index amounted to 1.35.
Under `O=C1CCc2ccc(OCCCCN3CCN(c4cccc(Cl)c4Cl)CC3)cc2N1` [Aripiprazole] stands 0.885; under `O=C(c1ccccc1)c1ccc2n1CCC2C(=O)O` (configuration not stated) [Ketorolac_(tromethamine_salt)], 0.874.
Under `CS(=O)(=O)CCNCc1ccc(-c2ccc3ncnc(Nc4ccc(OCc5cccc(F)c5)c(Cl)c4)c3c2)o1` [Lapatinib_(ditosylate)] stands 0.126; under `CC(CN(C)C)CN1c2ccccc2CCc2ccccc21` (configuration not stated) [Trimipramine_(maleate)], 0.449; under `CC(=O)Oc1ccccc1C(=O)O` [Aspirin], 0.579.
The value for `CC1CCN(CC[C@H]2CCCN2S(=O)(=O)c2cccc(O)c2)CC1` was 0.817; that for `O=C(O)Cc1nn(Cc2nc3cc(C(F)(F)F)ccc3s2)c(=O)c2cscc12` was 0.982.
In the case of `CCC(=N\O)/C(C)=C/c1ccc(F)cc1`, the synaptosome phagocytic index was 0.93.
Under `CCOc1nc2cccc(C(=O)O)c2n1Cc1ccc(-c2ccccc2-c2nnn[nH]2)cc1` [Candesartan] stands 1.1.
